Results on 39 molecules are retold here after PubChem BioAssay (NCI).

Structures are written as SMILES. About 83,000 compounds went through this panel and 20% of them were active in at least one assay; those are over-represented in the sample as a whole.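 Testing used 96-well plates and a 48-hour single-concentration exposure. Example: -40 means 40% of the starting cells died.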 A number with no mark means an inactive call. Activity calls are given as the source filed them. How the source made its calls: active means growth percent below 10; inactive means the rest.

One assay concerns ACHN renal. Put plainly: NCI-60 one-dose screen, 48 h (100 = growth as untreated, 0 = no growth, -100 = all killed). To be noted: 10 µM unless noted.
With `CC(C)OC(=O)c1ccc([N+](=O)[O-])cc1`, the growth was 114%.

Turning to `COc1cc(CN2CCO[C@H](COc3cccc(F)c3)C2)ccc1Cl`, the growth is 53.9%.

As for `COc1cc(NC(C)CCCN)c2ncccc2c1Oc1ccc(Cl)cc1` (stereo not given), the growth was 82.6%.

In the case of `OC(c1cc(-c2ccc(C(F)(F)F)cc2)nc(-c2ccc(C(F)(F)F)cc2)c1)C1CCCCN1` (stereo not given), the growth was -73.4% (active).

Turning to `C=CCn1c(C)nc2cc(Nc3nc(Nc4ccc5nc(C)n(CC=C)c5c4)nc4ccccc34)ccc21`, the growth was 104%.

In the case of `Fc1ccc2c(CN3CCO[C@H](COc4cccc(Cl)c4)C3)c[nH]c2c1`, the growth was 46.8%.

The test system of another assay is CAKI-1 renal. Described as above. To be noted: 10 µM unless noted.
With `Cn1nc(C(F)(F)F)cc1-c1cc(Cl)c(OCc2ccc(Cl)cc2)c(-c2ccc(Cl)c(C(F)(F)F)c2)c1O`, the growth was -19.2% (active).

Regarding `CC(=O)O[C@H]1[C@H](CC#CC#CC[C@@H]2C[C@]3(C)[C@H]4CC=C5[C@H]6[C@@H](C)[C@H](C)CC[C@]6(C(=O)NCCN(CCN)CCN)CC[C@@]5(C)[C@]4(C)CC[C@H]3C(C)(C)[C@H]2OC(C)=O)C[C@]2(C)[C@H]3CC=C4[C@H]5[C@@H](C)[C@H](C)CC[C@]5(C(=O)NCCN(CCN)CCN)CC[C@@]4(C)[C@]3(C)CC[C@H]2C1(C)C`, the growth is 35%.

For the molecule `CC(=O)c1ccc(Nc2nc(Cl)nc(Oc3c(Cl)cccc3Cl)n2)cc1`, the growth was 85.5%.

For the molecule `Oc1[nH]c2ccccc2c1/C=c1/ccc2c(c1)N=C(c1ccc(C(F)(F)F)cc1)N=2`, the growth was 32.8%.

As to `Brc1cccc(-n2ncc3c(Nc4ccc(-c5nnc(-c6ccccc6)o5)cc4)ncnc32)c1`, the growth is 90.4%.

For `CCNC(=S)N(Cc1ccccc1)Cc1ccccc1`, the growth is 93.5%.

On to `COc1cccc(CC(C)=C(c2ccc(OCCCN(C)C)cc2)c2ccc(OCCCN(C)C)cc2)c1`, for which the growth was -97.7% (active).

As for `N[C@@H](CO)C(=O)O`, the growth is 91.2%.

In the case of `O=C(c1ccc(C(F)(F)F)c(Cl)c1)N(Cc1ccc(Cl)cc1)c1ccc(-c2cc(C(F)(F)F)[nH]n2)c(O)c1`, the growth is 1.19% (active).

On to `c1ccc(C(Nc2ccccn2)(c2ccccc2)c2ccccc2)cc1`, for which the growth was 63.3%.

As to `CC[C@H](Nc1nc(N)nc(N)c1Cl)c1nc2cccc(NCc3ccc(C(=O)NO)cc3)c2c(=O)n1-c1ccccc1`, the growth was 39.6%.

Take `N#Cc1nc(-c2ccc(Cl)cc2)cc(-c2ccc(Nc3nc(N4CCCCC4)nc(N4CCCCC4)n3)cc2)c1N`: the growth is 83.8%.

With `C#CC[C@@H]1C[C@]2(C)[C@H]3CC=C4[C@H]5[C@@H](C)[C@H](C)CC[C@]5(C(=O)NCCCCN)CC[C@@]4(C)[C@]3(C)CC[C@H]2C(C)(C)[C@H]1OC(C)=O`, the growth is 50.5%.

Turning to `Cn1nc(C(F)(F)F)cc1-c1c[nH]c(OCc2ccc(Cl)cc2)c(-c2ccc(Cl)c(C(F)(F)F)c2)c1=O`, the growth is -22.7% (active).

For the molecule `COc1ccc(NC(=O)c2ccc(C(F)(F)F)nc2Nc2ccc(Cl)cc2C)cc1Cl`, the growth was 19.9%.

On to `O=C(Cn1nncc1CN1C(=O)CSC1=O)Nc1ccc(F)cc1`, for which the growth is 96.4%.

Take `COc1ccc(NC(=O)/C=C/c2ccc(Cl)c(Cl)c2)cn1`: the growth was 59.3%.

For the molecule `CCCCNCC(O)c1cc(-c2ccc(C(F)(F)F)cc2)nc(-c2ccc(C(F)(F)F)cc2)c1` (stereo not given), the growth is -73% (active).

For the molecule `CCCc1cc2c(cc1CN(Cc1cc3c(cc1CCC)OCO3)C(=N)OCC)OCO2`, the growth was 83.5%.

For the molecule `CCCNC(=S)N/N=C(\C)c1ccccn1`, the growth was 6.68% (active).

Regarding `C#CC[C@@H]1C[C@]2(C)[C@H]3CC[C@@H]4[C@H]5C(C(=C)C)CC[C@]5(C(=O)NCCCN5CCN(CCCN)CC5)CC[C@@]4(C)[C@]3(C)CC[C@H]2C(C)(C)[C@H]1OC(C)=O` (stereo not given in full), the growth is -96.1% (active).

Regarding `COc1cc2nccc(Oc3ccc(NC(=O)C4(C(=O)Nc5c(F)cc(F)cc5F)CC4)cc3)c2cc1Oc1ccc(N)cn1`, the growth was 65.6%.

`COc1ccc2[nH]c(C(=O)OCc3ccc4cccc(O)c4n3)cc2c1`: the growth is -97.6% (active).

As for `CCOCC(O)(c1ccc(Cl)cc1)c1ccc(Cl)cc1`, the growth is 88.2%.

Regarding `Cc1cc(C)cc(NC(=O)Cn2nncc2CN2C(=O)CSC2=O)c1`, the growth was 95.2%.

With `Cc1ccc(NC(=O)Cn2nncc2CN2C(=O)CSC2=O)cc1C`, the growth was 96.8%.

With `COC(=O)/C=C/c1cc(OC(C)=O)c2c(c1)[C@@H](C(=O)OC)[C@H](c1ccc(OC(C)=O)c(OC(C)=O)c1)O2`, the growth is 17.9%.

In the case of `N=c1n(Cc2ccccc2)c(N)cc(=O)n1Cc1ccccc1`, the growth was 0.138% (active).

`CC(C)[C@H](CN)NC[C@H](C)NS(=O)(=O)c1ccc(C(C)(C)C)cc1`: the growth is 94.1%.

On to `COc1ccc(/C(=C\c2ccc3c(c2)OCO3)C(=O)Nc2nc3ccccc3s2)cc1`, for which the growth was 91.4%.

`Cc1ccc(-c2cnc3sc4ccc(Cl)cc4n23)cc1`: the growth is 84.2%.

Turning to `COc1cc(C2Nc3ccccc3S2)cc(CN2CCOCC2)c1O` (stereo not given), the growth is 74%.

Turning to `CC1=C(O)C(=O)C(c2c(C)cc(C)c(Br)c2C)=C(O)C1=O`, the growth is 50.2%.

In the case of `CC(C)OC(=O)c1ccc([N+](=O)[O-])cc1`, the growth was 103%.

As for `COc1cc(CN2CCO[C@H](COc3cccc(F)c3)C2)ccc1Cl`, the growth is 41.3%.

Consider `COc1cc(NC(C)CCCN)c2ncccc2c1Oc1ccc(Cl)cc1` (stereo not given), for which the growth was 68.7%.

`OC(c1cc(-c2ccc(C(F)(F)F)cc2)nc(-c2ccc(C(F)(F)F)cc2)c1)C1CCCCN1` (stereo not given): the growth is -81.6% (active).

With `C=CCn1c(C)nc2cc(Nc3nc(Nc4ccc5nc(C)n(CC=C)c5c4)nc4ccccc34)ccc21`, the growth was 101%.

For `Fc1ccc2c(CN3CCO[C@H](COc4cccc(Cl)c4)C3)c[nH]c2c1`, the growth is 65.3%.
